The record followed here is PubChem BioAssay AID540267 (National Center for Advancing Translational Sciences (NCATS), 2011).

About 530 (0.16%) of roughly 340,000 compounds were called active. Not shown: some 2% with an inconclusive outcome. The entries come from a sample that favours actives as a whole. A number with no mark means an inactive call. Rule as the data show it: active = activity change below about -80%; inconclusive = between about -30% and that limit; inactive = weaker than that.
% is scaled to controls: 0 for no effect and ±100 for the full control effect.

This experiment can be described thus: Small Molecules that selectively kill Giardia lamblia: qHTS.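 Also: parasites exposed to compound for two days anaerobically before the ATP read.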 The note with it: Giardia lamblia trophozoite viability; at 7.66 µM; hits give low values. The source says: Giardia lamblia is a human pathogen afflicting impoverished nations, and the most common cause of outbreaks of diarrhea in the United States. Giardia has been classified by the CDC as a category B bioterrorism organism. The favored anti giardiasis drugs in the US are metronidazole or tinidazole, compounds that have undesirable side effects. Moreover, increasing resistance to drug regimes and recurrence are a concern. It is thus clear that alternative drug treatments are needed.
In a collaboration between the University of Maryland, College Park and the NIH Chemical Genomics Center, a bioluminescence Giardia viability assay based on the trophozoites' ATP content was developed. This assay is suitable for high throughput screening, and miniaturized the assay for compound screening in 1536-well plates. The goal of the project is to screen the Molecular Libraries Small Molecule Repository (MLSMR) for compounds that selectively kill Giardia trophozoites.
NIH Chemical Genomics Center [NCGC]
NIH Molecular Libraries Probe Centers Network [MLPCN]
Assay Submitter (PI): Osnat Herzberg, University of Maryland, College Park, MD.
1. Dispense 2 ul/well media
2. Dispense 23 nl/well compounds
3. Dispense 4 ul/well Giardia trophozoites at a concentration of 100 cells/well
4. Incubate 48 hrs at 37 deg C anaerobically
5. Dispense 4 ul/well ATPLite 1-Step Luminescence assay kit
6. Incubate 15-30 min at room temperature
7. Read luminescence signal on ViewLux plate reader
In general terms: qHTS replaces the single test concentration by a dilution series.
As for `O=[N+]([O-])c1ccccc1Nc1ccc(O)cc1`, the activity change is -6.38%. `CCC1(C)Cc2c(sc3[nH]c(=S)n(Cc4ccccc4)c(=O)c23)CO1` (stereo unspecified): the activity change was -14.6%.

For `O=S(=O)(c1cccc(C(F)(F)F)c1)N1CCN(c2nc(-c3cccs3)nc3ccccc23)CC1`, the activity change is 27.4%. On to `C=CCNC(=O)c1ccc2nc(-c3ccco3)c(-c3ccco3)nc2c1`, for which the activity change was -26.3%. The figure for `CN(C)Cc1cn(-c2ccccc2)nc1-c1ccccc1` is 2.86%; for `Cc1nn(C(C)CC(=O)O)c(C)c1C` (stereo unspecified) it is 7.78%. Take `COc1ccc(C2/C=C\CN(C(=O)c3ccc(C)cc3)C(Cc3ccccc3)C(=O)N2Cc2ccc(F)cc2)cc1` (stereo unspecified): the activity change was 28.8%. The figure for `COC(=O)C(CC(C)C)NS(=O)(=O)c1cc(Br)ccc1Br` (stereo unspecified) is -10.7%; for `CC(Nc1nc(N2CCCC2)nc2ccccc12)c1ccccc1` (stereo unspecified) it is 3.32%. Consider `Cc1ccc(C(=O)N2CCN(C3CCCCC3)CC2)s1`, for which the activity change was 2.7%. The figure for `COc1ccc(-n2cnc3cc(NCc4ccco4)ccc32)cc1` is -16.4%; for `CCCC1OC23CCCCC2C(C#N)(C#N)C1(C#N)C(=N)O3` (stereo unspecified) it is 1.74%; for `CCOC(=O)C1CCCN(C(=O)COc2ccc(N(C)S(=O)(=O)c3ccc(C)cc3)cc2)C1` (stereo unspecified) it is -1.39%. Regarding `COc1ccc(S(=O)(=O)Nc2cccc3cccnc23)c(N)c1`, the activity change was -6.45%.

Consider `O=[N+]([O-])c1ccc(C=NN=Cc2ccc([N+](=O)[O-])cc2)cc1`, for which the activity change is 12.5%. Next, `COc1ccc(-c2ccc(OC)c(C3C4C=CCC(C)C4C(=O)N3Cc3ccccc3)c2)cc1C` (stereo unspecified): 12.9%; `CN(c1ccccc1)S(=O)(=O)c1cccc(NC(=O)Cc2c(F)cccc2Cl)c1`: 6.09%. The figure for `COc1cc(OC)c2c(C)cc(=O)oc2c1C(CCN1CCCCC1)c1ccc(N(C)C)cc1` (stereo unspecified) is 8.97%. Next, `CS(=O)(=O)N(Cc1ccc(Cl)cc1)c1ccc(C(=O)NCCSCc2ccco2)cc1`: 4.68%; `CC(C)=CCN1CCN(CCCc2ccccc2)CC1CCO` (stereo unspecified): 23.8%; `CCOc1nc(NCCN2CCOCC2)nc(Nc2ccc(C)cc2)n1`: 17.9%. Turning to `O=C(Nc1cccc(Cl)c1)c1cc(S(=O)(=O)N2CCCCC2)c[nH]1`, the activity change was -28.5%. The figure for `CC1(C(=O)NCCc2c[nH]c3ccccc23)C=CC2(CCCCC2)N1C(=O)c1ccccc1` (stereo unspecified) is 17.9%; for `Oc1ccc(Br)cc1C1C=C(c2ccc3c(c2)OCO3)NC(c2ccc(Cl)cc2)N1` (stereo unspecified) it is -6.54%; for `O=C(Nc1ccc(Br)cn1)c1ccc([N+](=O)[O-])cc1Cl` it is -28.4%. The figure for `COc1cc2c(cc1OC)C(/C=C/c1ccco1)=NCC2` is -3.82%; for `COc1ccc(Cn2c(=O)[nH]c3cc(C(=O)N4CCN(C(=O)c5ccco5)CC4)ccc3c2=O)cc1` it is -2.35%; for `COC(=O)CSc1nnc(NC(=O)CCc2ccccc2)s1` it is -28.2%. The figure for `Cc1cccc(NC(=O)c2ccc([N+](=O)[O-])o2)c1` is -85.9% (active). Turning to `Cc1ccccc1NCC(=O)N/N=C\c1ccc([N+](=O)[O-])s1`, the activity change is -89.1% (active). With `N/C(=N\OC(=O)Cc1ccccc1[N+](=O)[O-])c1ccc(Br)cc1`, the activity change was -8.48%. Next, `CCCCCCC1(C)NC(c2ccc3c(c2)OCO3)=CC(c2ccccc2O)N1` (stereo unspecified): -22.5%. For `CCOc1ccc(N(C)Cc2cc(=O)oc3ccc(OC)cc23)cc1`, the activity change is 0.548%. On to `CC1(C)CCc2cc(S(=O)(=O)N3CCN(c4nc(-c5cccs5)nc5ccccc45)CC3)ccc2O1`, for which the activity change is -0.147%. In the case of `O=[N+]([O-])c1cccc(/C=N/Nc2ncc(Br)cn2)c1`, the activity change is 23.3%. With `NS(=O)(=O)c1ccc(NC(=O)CSc2nnc3c(n2)[nH]c2ccccc23)cc1`, the activity change was -21.1%. As for `C/C(CC(=O)Nc1ccc(C)cc1C)=N\NC(=O)C(C)C`, the activity change is -14.4%. As for `COc1cccc(/C=N\Nc2nncc(-c3ccccc3)n2)c1`, the activity change is 5.7%. With `CN1C(=O)c2ccc(C(=O)Nc3ccc(Br)cn3)cc2C1=O`, the activity change is 6.68%. Next, `C=CCCN(C(Cc1ccccc1)C(=O)OC)S(=O)(=O)c1cc(Br)ccc1Br` (stereo unspecified): -13%; `Oc1ccc(Cl)cc1C1C=C(c2ccc3c(c2)OCO3)NC(c2ccc(F)c(Br)c2)N1` (stereo unspecified): -24.8%. The figure for `COc1ccc(C(=O)Nc2cccc(NC(=O)c3ccc(OC)cc3OC)n2)c(OC)c1` is -19%; for `CCN(CC)CCCNC(=O)c1c(O)c2cc(F)cc3c2n(c1=O)C(C)CC3` (stereo unspecified) it is 31%. The figure for `CC1CC(C)CN(c2oc(-c3ccc(OCc4ccc(Cl)cc4)cc3)nc2C#N)C1` (stereo unspecified) is 25.3%.

Regarding `C[C@H](NC(=O)C1CCN(S(=O)(=O)c2ccccc2)CC1)C(=O)NCc1ccccc1`, the activity change was 10.6%.

Regarding `COc1cc(SC)ccc1C(=O)N(Cc1ccccc1)c1ccccc1`, the activity change was -27.1%. The figure for `[O-][n+]1ccc(OCc2ccccc2)cc1` is 23.2%. The figure for `CNN/C(N=Cc1ccc([N+](=O)[O-])s1)=N\S(=O)(=O)c1cc(C)c(Cl)cc1SCc1ccccc1` is -85.8% (active); for `Cc1ccc(N2C(=O)C3C(c4ccccc4)(C2=O)C3(c2ccccc2)c2ccccc2)cc1` (stereo unspecified) it is 6.33%. Next, `O=C(O)C1CC=CC2CCN(C3CCCCC3)C(=O)C21` (stereo unspecified): -16.4%.

Take `c1ccc2c(C[n+]3csc4ccccc43)cccc2c1`: the activity change is 3.49%.

Turning to `Cc1c(C=O)c2ccccc2n1CC(=O)O`, the activity change was 21.1%. As to `COc1cc(Cl)c(C)cc1NC(=O)CSc1nnc(-c2ccco2)n1CC(C)C`, the activity change was 6.88%. Take `O=C(NCc1ccccn1)[C@]1(C(F)(F)F)C[C@H](CCc2ccccc2)CCCO1`: the activity change was -0.242%. The figure for `O=C(CCc1ccccc1)Nc1ncc([N+](=O)[O-])s1` is -95.3% (active); for `COc1cc2nc(CN(C)Cc3ccc(F)cc3)[nH]c(=O)c2cc1OC` it is 1.83%. For the molecule `O=C(COc1ccccc1[N+](=O)[O-])N/N=C/c1ccc[nH]1`, the activity change was 5.97%. As for `CC(=O)OCC(NC(=O)C(Cc1ccccc1)NC(=O)OC(C)(C)C)C1OC(n2ccc(=O)[nH]c2=O)C(OC(C)=O)C1OC(C)=O` (stereo unspecified), the activity change is -16.1%. Next, `COc1cc(SC)ccc1C(=O)Nc1nc(C)cs1`: -94.7% (active); `Cc1cc(C)cc(OCC(=O)Nc2cc(NC(=O)COc3cc(C)cc(C)c3)cc(C(=O)O)c2)c1`: -12.2%. The figure for `CCOC(=O)c1cc(OC(=O)c2ccccc2Cl)n(-c2ccccc2)n1` is 20.6%.

For the molecule `Cc1ccc(S(=O)(=O)N2CCN(c3nc(-n4cnc5ccccc54)nc4ccccc34)CC2)cc1`, the activity change was 11.1%.

As to `COc1ccc(S(=O)(=O)N2CCN(c3ccc(F)cc3)CC2)cc1-c1noc(C)n1`, the activity change was 5.27%. Turning to `COc1ccccc1Nc1cc(C(=O)NCCCN(C)C2CCCCC2)c2ccccc2n1`, the activity change is -11.5%.

On to `O=C1CC(c2ccccc2)CC2=C1C(c1ccco1)n1nc(C(F)(F)F)nc1N2` (stereo unspecified), for which the activity change was 14.6%. The figure for `c1ccc(-c2ccc(OCCN3CCOCC3)cc2)cc1` is 19.5%. Regarding `CCOc1ccc(C(=O)NC(C(=O)NCc2ccccn2)C(C)C)cc1` (stereo unspecified), the activity change is -4.15%. The figure for `Cc1cccc(NS(=O)(=O)c2ccc(-c3cnc(C4CC4)o3)cc2)c1` is 23.1%; for `CN(C(=O)c1cc2c(=O)n3ccccc3nc2s1)C1CCCCC1` it is 9.98%. The figure for `O=C1c2ccccc2C(=O)N1c1ccc(S(=O)(=O)N2CCOCC2)c2ccccc12` is -26.6%; for `CC(=O)N1CCc2c(sc(NC(=O)CCS(=O)(=O)c3ccccc3)c2C#N)C1` it is -1.29%; for `Cc1ccc(S(=O)(=O)N2CCN(C(=O)CSc3cc(C)ccc3C)CC2)c(C)c1` it is -9.03%. Next, `O=C(c1cccc(F)c1)N1CCN(c2ccc([N+](=O)[O-])c(N3CCCCC3)c2)CC1`: 5.61%; `c1ccc2cc3c(NCCN4CCOCC4)ccnc3cc2c1`: -97.2% (active). Consider `O=C(c1ccco1)N(Cc1cccs1)c1ccc(O)cc1`, for which the activity change is -7.42%. The figure for `COc1ccc(CCn2c3c(c(=O)[nH]c2=S)CN(C(C)C)CN3)cc1OC` is -2.67%; for `O=[N+]([O-])c1ccc(S(=O)(=O)N2CCN(c3nc(-c4ccccc4)nc4ccccc34)CC2)cc1` it is -1.14%; for `Cn1c(SCC(=O)Nc2ccc(Br)cc2F)nnc1-c1ccco1` it is -12.3%. Take `COc1ccc(S(=O)(=O)N2CCN(CC(=O)N3c4ccccc4CC3C)CC2)cc1OC` (stereo unspecified): the activity change was -6.14%. Take `Cc1ccc2oc(C(=O)N3CCN(C)C[C@@H]3C(C)C)c(C)c2c1`: the activity change was 11.8%. Next, `CCCCNC(=O)Cn1c(SCc2cccc(Cl)c2)nc2ccncc21`: 12.3%; `CC(C)(C)c1cc(C(=O)N/N=C/c2ccc([N+](=O)[O-])s2)n[nH]1`: -93% (active). As to `Cc1ccc(NC(=O)C(C)OC(=O)Cc2c[nH]c3ccccc23)cc1S(=O)(=O)N1CCOCC1` (stereo unspecified), the activity change is -9.72%.

As for `COc1cccc(C(=O)c2sc3nc(-c4ccccc4)cc(C(F)(F)F)c3c2N)c1`, the activity change is 4.39%. The figure for `COc1ccc(S(=O)(=O)N2CCC(C(=O)OCC(=O)c3ccccc3)CC2)cc1[N+](=O)[O-]` is -0.271%; for `c1ccc(-n2ncc(-c3nn[nH]n3)n2)cc1` it is -10.6%.
